Data from PubChem BioAssay (EPA / NIEHS).
Records with an inconclusive call do not appear. Calls of active or inactive are those of the source. The calls were made as follows, unless noted: active = hit-call score of the fitted dose curve at least 0.9, where 1 is the maximum; inconclusive = response in the unintended direction; inactive = score below 0.9.

What was measured:
[1] = CCTE_Shafer_MEA_acute_per_network_burst_electrodes_number_mean: CCTE's Neural Acute Assay for Mean Number of Electrodes in a Network Burst, Shafer Lab (AID 2284021; active = hit-call score of the fitted dose curve at least 0.9, where 1 is the maximum; inactive = score below 0.9;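 also: curves fitted for decreases only so hits reduce electrodes per burst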)
In short: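 Primary rat cortical networks, mwMEA, 37 C. 20 min stabilization, 40 min baseline, compound 0.03-40 uM, 40 min re-record. Wells need >=10 active electrodes; percent change per well, negative fitting direction.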

[2] = CCTE_Shafer_MEA_acute_network_burst_percentage: CCTE's Neural Acute Assay for Percentage of Network Bursts, Shafer Lab (AID 2284022; active = hit-call score of the fitted dose curve at least 0.9, where 1 is the maximum; inactive = score below 0.9;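 also: curves fitted for loss so actives lower network burst percentage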)
In short: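 Readout is the fraction of spikes falling in network bursts, expressed as per-well percent change from a 40-min pre-exposure baseline. Primary rat cortical neurons on MEA were exposed to 0.03-40 uM compound on DIV 13 or 15 and recorded for 40 min at 37 C.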

[3] = CCTE_Shafer_MEA_acute_cross_correlation_area: CCTE's Neural Acute Assay for Area of Cross Correlation, Shafer Lab (AID 2284024; active = hit-call score of the fitted dose curve at least 0.9, where 1 is the maximum; inactive = score below 0.9;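 also: area under pooled inter-electrode spike cross-correlation near zero lag as percent change from own baseline; curves fitted for loss of cross-correlation area so actives lower synchrony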;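 as to outcome: rat primary cortical neuron networks on 48-well MEA at DIV 13 or 15 with 40 min exposure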)
In short: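 Plates equilibrated 20 min at 37 C, then 40 min baseline was recorded, compound was added (0.03-40 uM), and a further 40 min was recorded. Wells needed ≥10 active electrodes (≥5 spikes/min) on exposure day.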

[4] = CCTE_Shafer_MEA_acute_cross_correlation_HWHM: CCTE's Neural Acute Assay for Cross Correlation at Half Width at Half Maximum, Shafer Lab (AID 2284026; active = hit-call score of the fitted dose curve at least 0.9, where 1 is the maximum; inactive = score below 0.9;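 also: percent change per well from pre-dose baseline in spike cross-correlogram half width; hits are a decrease in cross-correlogram half width relative to DMSO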;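 as to outcome: spontaneous network firing of rat primary cortical neurons on multiwell microelectrode arrays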)
In short: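 Rat cortical neuron cultures on microelectrode arrays were equilibrated 20 min at 37 C, recorded 40 min at baseline, then 40 min after compound addition (0.03-40 uM, ≥3 wells). Spikes were detected at 8x rms noise after 300-5000 Hz band-pass filtering.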

[5] = target: Estrogen receptor (Homo sapiens) (UniProt P03372); assay: CCTE_Deisenroth_AIME_384WELL_LUC_Active: CCTE's 384-well Estrogen Receptor Transactivation Assay with AIME metabolic competence (ERTA luciferase; metabolism positive), Deisenroth Lab (AID 2284030)
Sequence of Estrogen receptor (Homo sapiens) (P03372 whole entry, looked up): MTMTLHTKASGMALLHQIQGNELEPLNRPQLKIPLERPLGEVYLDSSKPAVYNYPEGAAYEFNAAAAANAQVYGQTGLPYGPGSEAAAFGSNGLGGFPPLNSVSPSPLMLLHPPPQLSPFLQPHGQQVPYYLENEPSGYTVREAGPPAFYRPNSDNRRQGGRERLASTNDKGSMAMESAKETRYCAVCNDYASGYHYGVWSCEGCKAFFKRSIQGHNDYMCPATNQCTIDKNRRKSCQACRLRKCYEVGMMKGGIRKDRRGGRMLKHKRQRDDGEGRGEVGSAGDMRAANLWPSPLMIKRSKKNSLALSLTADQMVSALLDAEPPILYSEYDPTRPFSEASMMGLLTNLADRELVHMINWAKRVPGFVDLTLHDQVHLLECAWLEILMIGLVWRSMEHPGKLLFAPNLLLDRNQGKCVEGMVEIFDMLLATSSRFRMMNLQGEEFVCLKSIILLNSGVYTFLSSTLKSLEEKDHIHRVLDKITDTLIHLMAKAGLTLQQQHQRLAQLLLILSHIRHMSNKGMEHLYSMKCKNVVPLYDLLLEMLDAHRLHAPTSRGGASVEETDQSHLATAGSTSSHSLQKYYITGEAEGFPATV
In short: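 AIME metabolism-positive mode: chemicals 0.002 - 200 uM, 2 h with alginate-bound PB/BNF-induced rat S9 → medium to VM7Luc4E2 ERTA, 24 h → luciferase. Positive fit vs 17beta-estradiol; n=4 typical.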

[6] = target: Estrogen receptor (Homo sapiens) (UniProt P03372); assay: CCTE_Deisenroth_AIME_384WELL_LUC_Inactive: CCTE's 384-well Estrogen Receptor Transactivation Assay without AIME metabolic competence (ERTA luciferase; metabolism negative), Deisenroth Lab (AID 2284038);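 also: hits raise estrogen receptor luciferase signal so potencies reflect agonists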
In short: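 Metabolism-negative mode: AIME lids stamped in alginate-water, no hepatic S9. 2 h chemical incubation → medium onto VM7Luc4E2 ERTA, 24 h. Readout luciferase luminescence; gain-of-signal fit vs 17beta-estradiol. Conc. 0.002 - 200 uM.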

[7] = CCTE_Deisenroth_AIME_384WELL_CTox_Inactive: Cytotoxicity Assessment (CTOX) in CCTE's 384-well Estrogen Receptor Transactivation Assay without AIME metabolic competence (metabolism negative), Deisenroth Lab (AID 2284039);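 also: cell viability via live-cell protease substrate cleaved to fluorescent probe; cells exposed 24 h to medium preincubated 2 h with alginate-water beads without S9; loss of fluorescence signal means loss of viability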
In short: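 Fluorescent protease-substrate viability readout after 24 h exposure of VM7Luc4E2 cells to conditioned medium. Chemicals (0.002–200 uM) first sat 2 h over alginate-water beads, no S9. Data fitted bidirectionally, loss of signal meaning viability loss.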

[8] = target: Estrogen receptor (Homo sapiens) (UniProt P03372); assay: CCTE_Deisenroth_AIME_384WELL_LUC_Shift: CCTE's 384-well Estrogen Receptor Transactivation Assay with AIME metabolic competence data shift (ERTA luciferase; difference in metabolism positive and negative), Deisenroth Lab (AID 2284041; active = hit-call score of the fitted dose curve at least 0.9, where 1 is the maximum; inactive = score below 0.9;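 also: shift is response with S9 minus without S9 so positive means metabolism raised ER signal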)
In short: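 Here, parent compounds undergo 2 h phase I metabolism by PB/BNF-induced rat S9 before 24 h transactivation in VM7Luc4E2 cells; the curve models S9-positive minus S9-negative response over a 10-point series.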

[9] = target: Estrogen receptor (Homo sapiens) (UniProt P03372); assay: CCTE_Deisenroth_AIME_96WELL_LUC_Active: CCTE's 96-well Estrogen Receptor Transactivation Assay with AIME metabolic competence (ERTA luciferase; metabolism positive), Deisenroth Lab (AID 2284023)
In short: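 Metabolism-positive mode: induced rat hepatic S9 in alginate microspheres conditions test solutions (0.002 - 200 uM, 10 points) for 2 hours. VM7Luc4E2 ER luciferase reporter cells then exposed 24 h; positive-direction fit against 17beta-estradiol, n=4 typical.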

[10] = target: Estrogen receptor (Homo sapiens) (UniProt P03372); assay: CCTE_Deisenroth_AIME_96WELL_LUC_Inactive: CCTE's 96-well Estrogen Receptor Transactivation Assay without AIME metabolic competence (ERTA luciferase; metabolism negative), Deisenroth Lab (AID 2284025)
In short: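 Metabolism-negative arm: chemicals (0.002–200 uM, 10 points) incubated 2 h with alginate-water microspheres, then medium moved onto VM7Luc4E2 cells for 24 h luciferase read-out. Positive direction vs 17beta-estradiol; n≥4 experiments.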

[11] = CCTE_Deisenroth_AIME_96WELL_CTox_Active: Cytotoxicity Assessment (CTOX) in CCTE's 96-well Estrogen Receptor Transactivation Assay with AIME metabolic competence (metabolism positive), Deisenroth Lab (AID 2284028)
In short: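 Cytotoxicity in VM7Luc4E2 breast cells after 24 h exposure to medium from a 2 h metabolic pre-incubation with induced rat hepatic S9 in alginate microspheres; fluorescent live-cell protease readout, 10-point series 0.002–200 uM, n=4.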

[12] = CCTE_Deisenroth_AIME_96WELL_CTox_Inactive: Cytotoxicity Assessment (CTOX) in CCTE's 96-well Estrogen Receptor Transactivation Assay without AIME metabolic competence (metabolism negative), Deisenroth Lab (AID 2284029)
In short: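 Cytotoxicity in VM7Luc4E2 breast cells was scored as loss of fluorescent signal from a live-cell protease substrate 24 h after exposure, using bidirectional curve fitting. Test media came from a 2 h metabolism-negative pre-incubation (alginate-water, no hepatic S9) of compounds at 0.002-200 uM, with at least four replicates.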

[13] = CCTE_Shafer_MEA_dev_firing_rate_mean: CCTE's Neural Network Formation Assay for Mean Firing Rate, Shafer Lab (AID 2284031; active = hit-call score of the fitted dose curve at least 0.9, where 1 is the maximum; inactive = score below 0.9)
In short: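 Extracellular spike frequency, AUC over DIV 5–12 recordings, in rat cortical neuron MEA cultures dosed from plating; loss direction vs DMSO.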

[14] = CCTE_Shafer_MEA_dev_per_burst_spike_percent: CCTE's Neural Network Formation Assay for Percent of Spikes in a Burst, Shafer Lab (AID 2284032; active = hit-call score of the fitted dose curve at least 0.9, where 1 is the maximum; inactive = score below 0.9)
In short: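 Value is trapezoidal AUC over recordings on days 5, 7, 9 and 12 of the well-mean fraction of spikes falling in single-electrode bursts; rat cortical cultures exposed continuously from plating, treatment renewed DIV 5 and 9, fitted downward against DMSO.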

[15] = CCTE_Shafer_MEA_dev_active_electrodes_number: CCTE's Neural Network Formation Assay for Number of Active Electrodes, Shafer Lab (AID 2284040)
In short: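 Developing rat cortical networks on MEAs, exposed DIV 0–12. Value is the AUC of active-electrode counts (≥5 spikes/min) from days 5, 7, 9, 12, relative to DMSO.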

[16] = CCTE_Shafer_MEA_dev_burst_rate: CCTE's Neural Network Formation Assay for Burst Rate, Shafer Lab (AID 2284042; active = hit-call score of the fitted dose curve at least 0.9, where 1 is the maximum; inactive = score below 0.9)
In short: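 Exposure ran continuously over 12 days of network development in rat cortical cultures, with compound refreshed during full media changes on DIV 5 and 9. Single-electrode bursts per recording time, well-mean over active electrodes, trapezoidal AUC across days 5–12, fitted downward relative to DMSO.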

[17] = CCTE_Shafer_MEA_dev_bursting_electrodes_number: CCTE's Neural Network Formation Assay for Number of Bursting Electrodes, Shafer Lab (AID 2284043)
In short: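 Counted: electrodes with burst rate ≥1 per 2 min in each well. Cells: primary rat cortex, 1.5 x 10^5/well, on 16-electrode MEA wells. Exposure: DIV 0–12, compound renewed DIV 5 and 9. Recording days 5, 7, 9, 12; AUC vs DMSO baseline.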

[18] = CCTE_Shafer_MEA_dev_per_burst_interspike_interval: CCTE's Neural Network Formation Assay for Burst Interspike Interval, Shafer Lab (AID 2284044; active = hit-call score of the fitted dose curve at least 0.9, where 1 is the maximum; inactive = score below 0.9)
In short: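 Neurons from rat cortex plated onto PEI-coated MEA wells with laminin […] at 1.5 x 10^5 cells/well, then treated from day 0. Media and compound fully replaced on DIV 5 and 9. Extracellular spontaneous firing recorded four times; interspike interval per burst summarised as AUC.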

[19] = CCTE_Shafer_MEA_dev_burst_duration_mean: CCTE's Neural Network Formation Assay for Mean Burst Duration, Shafer Lab (AID 2284045; active = hit-call score of the fitted dose curve at least 0.9, where 1 is the maximum; inactive = score below 0.9)
In short: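 Network-formation assay in primary rat cortical neurons; treatment spans twelve days of development. Mean burst duration per well is integrated by trapezoidal AUC and fitted in the loss-of-signal direction against DMSO baseline.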

[20] = CCTE_Shafer_MEA_dev_interburst_interval_mean: CCTE's Neural Network Formation Assay for Mean Interburst Interval, Shafer Lab (AID 2284046; active = hit-call score of the fitted dose curve at least 0.9, where 1 is the maximum; inactive = score below 0.9;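 also: well-mean interburst interval of bursting electrodes as AUC over four recording days; curve fitted for decrease in interburst interval relative to DMSO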)
In short: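 Primary rat cortical neurons on PEI-coated 48-well MEA plates (laminin added with cells at plating) (16 electrodes/well), exposed from plating day 0 with renewal at DIV 5 and 9. Mean inter-burst interval averaged over bursting electrodes, AUC across days 5, 7, 9, 12; DMSO baseline.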

CC(C)C(=O)OCCc1ccccc1
AC50 [1]: 21.3 nM (active) | outcome [2]: inactive | outcome [3]: inactive | outcome [4]: inactive

O=C(Nc1ccccc1)c1cc(Cl)ccc1O
outcome [5]: inactive | outcome [6]: inactive | AC50 [7]: 0.484 µM (active) | outcome [8]: inactive

CCCC(CC)c1ccccc1 (configuration not stated)
outcome [5]: inactive | outcome [6]: inactive | outcome [7]: inactive | outcome [8]: inactive

C=C(C)C1CC=C(C)CC1 (configuration not stated)
outcome [5]: inactive | outcome [6]: inactive | outcome [7]: inactive | outcome [8]: inactive

Oc1ccccc1Cc1ccccc1O
outcome [1]: inactive | AC50 [2]: 1.96 µM (active) | AC50 [3]: 156 nM (active) | AC50 [4]: 5.2 µM (active)

Oc1ccc(/C=C/c2cc(O)cc(O)c2)cc1
AC50 [9]: 4.94 µM (active) | AC50 [10]: 15.2 µM (active) | AC50 [11]: 70.2 µM (active) | AC50 [12]: 40.5 µM (active)

O=c1c(O)c(-c2ccc(O)cc2O)oc2cc(O)cc(O)c12
AC50 [5]: 133 µM (active) | AC50 [6]: 109 µM (active) | AC50 [7]: 146 µM (active) | outcome [8]: inactive

CCCCCCCCCCCC(=O)N(C)CC(=O)O
AC50 [1]: 2900 nM (active) | AC50 [2]: 23.1 µM (active) | outcome [3]: inactive | AC50 [4]: 21.6 µM (active)

CC/C=C\CCOC(=O)c1ccccc1O
outcome [1]: inactive | outcome [2]: inactive | outcome [3]: inactive | outcome [4]: inactive

COc1ccc(C(=O)c2ccccc2)c(O)c1
AC50 [9]: 12.6 µM (active) | AC50 [10]: 18.5 µM (active) | outcome [11]: inactive

C/C=C/C=C/CCCCCCCO
outcome [5]: inactive | outcome [6]: inactive | AC50 [7]: 151 µM (active) | outcome [8]: inactive

N#Cc1ccc(C(c2ccc(C#N)cc2)n2cncn2)cc1
outcome [5]: inactive | outcome [6]: inactive | outcome [7]: inactive | outcome [8]: inactive

CC(C)(C)N
outcome [5]: inactive | outcome [6]: inactive | outcome [7]: inactive | outcome [8]: inactive

CCCCCCCCCC(C)=O
outcome [5]: inactive | outcome [6]: inactive | outcome [7]: inactive | outcome [8]: inactive

COc1ccc(-c2coc3cc(O)cc(O)c3c2=O)cc1
AC50 [9]: 2.14 µM (active) | AC50 [10]: 0.971 µM (active) | AC50 [11]: 75.9 µM (active) | AC50 [12]: 156 µM (active)

O=C(Oc1ccccc1)c1ccccc1O
outcome [5]: inactive | AC50 [6]: 53.4 µM (active) | outcome [7]: inactive | AC50 [8]: 38.4 µM (active)

Cc1c(C(=O)c2c[nH]n(C)c2=O)ccc(S(C)(=O)=O)c1C1=NOCC1
outcome [1]: inactive | outcome [2]: inactive | outcome [3]: inactive | outcome [4]: inactive | outcome [13]: inactive | outcome [14]: inactive | outcome [15]: inactive | outcome [16]: inactive | outcome [17]: inactive | outcome [18]: inactive | outcome [19]: inactive | outcome [20]: inactive

Cc1cccc(C(C)(C)C)c1O
outcome [9]: inactive | AC50 [10]: 121 µM (active) | outcome [11]: inactive

Nc1cccc(N)n1
outcome [1]: inactive | AC50 [2]: 0.00318 µM (active) | outcome [3]: inactive | outcome [4]: inactive
